# About 1,700 (3.3%) of roughly 52,000 compounds were called active. The entries come from a sample that favours actives as a whole. Values without a mark were called inactive. Cut-off read from the data, not from the text of the source: active = survival mostly below about 52% (no sharp cut-off); inactive = mostly above about 56%.
# Test system: Wild type
# Assay: S. aureus survival, RN4220 and DeltatarO strains – OD600, teichoic acid synthesis inhibitors, primary screen (AID 463173)
# Conditions: S. aureus RN4220 wild type/DeltatarO growth, OD600, 18 h, stronger effect = lower value, screened at 18.75 µg/mL (by protocol)
row,SMILES,survival
1,CCOC(=O)c1ccccc1NC(=O)Cn1c(=O)n(-c2ccc(CC)cc2)c(=O)c2c(C)c(C(=O)N(C)C)sc21,-2% (active)
2,CCc1ccc(S(=O)(=O)Nc2ccc3oc(C)c(C(=O)OCCOC)c3c2)cc1,60%
3,COc1ccccc1C(=O)Nc1ccc2nc(SCC(=O)N(C)c3ccccc3)sc2c1,84%
4,Cc1nccn1S(=O)(=O)c1c(C(C)C)cc(C(C)C)cc1C(C)C,119%
5,COC(=O)c1c(NC(=O)CCCOc2ccc(C(C)(C)C)cc2)sc2c1CCC(C)C2 (configuration not stated),30%
6,Cc1ccc(-n2nc(C)c3nc(CCC(=O)Nc4cccc(F)c4)c(=O)n(C)c32)cc1,-6% (active)
7,Cc1ccc2nc(Cl)c3cc(C(=O)N4CCCCC4C)sc3c2c1 (configuration not stated),21%
8,Cc1ccccc1NC(=O)CSc1nc(-c2ccc(F)cc2)nc2c1Cc1ccccc1O2,77%
9,COc1ccc(Nc2c(-c3ccco3)nc3cccc(C)n23)cc1,97%
10,Cc1ccc2c(c1)sc1nc(=O)n(-c3ccc(Cl)c(Cl)c3)c(=O)n12,-4% (active)
11,COc1cccc(NC(=O)N(Cc2c[nH]c3ccccc23)C2CCCCC2)c1,71%
12,CCSc1nc2ccc(C)cc2cc1C#N,111%
13,COC(=O)c1sc(-c2ccccc2)cc1NC(=O)c1cccc(Cl)c1,38%
14,CC(=O)NC(C)c1nc2ccccc2n1Cc1ccccc1Cl (configuration not stated),91%
15,COc1ccccc1C(=O)Nc1ccc(C(=O)OCc2cc(=O)n3ccsc3n2)cc1,72%
16,O=C(CCS(=O)(=O)c1ccccc1)N(Cc1cccnc1)c1nc2ccc(F)cc2s1,124%
17,COc1cc2c(cc1OC)C(COc1ccc(F)cc1)N(C(=O)c1ccc(S(=O)(=O)N3CCCC3)cc1)CC2 (configuration not stated),88%
18,Cc1ccc(-c2nn3c(-c4ccccc4)nnc3c3ccccc23)cc1,76%
19,Cc1ccc(-n2cccn2)cc1,113%
20,COc1ccc(CN(C(=O)c2cc(=O)c3ccccc3o2)C2CCS(=O)(=O)C2)cc1OC (configuration not stated),118%
21,O=C(NCc1cccs1)c1nn(-c2ccccc2Cl)nc1CO,116%
22,C=Cc1ccc(Cn2c(=O)n(CC3CCC(C(=O)NC(C)C)CC3)c(=O)c3sccc32)cc1 (configuration not stated),81%
23,C=CCC1Cc2ccccc2C(CC=C)N1 (configuration not stated),100%

row,SMILES,survival
1,Clc1cccc(Nc2ncnc3c2nc2n3CCCCC2)c1,-1% (active)
2,CCn1c2ccccc2c2cc(NC(=O)COC)ccc21,108%
3,CC1=C(C(=O)NCc2cccc(Br)c2)C2(CCCCC2)OC1=O,82%
4,Cc1ccc(OCc2nc(C#N)c(NCCc3ccccc3)o2)cc1,-1% (active)
5,CCS(=O)(=O)N1CC(=O)N(c2cccc(C)c2C)C(C)(C(=O)NC2CCCCC2)C1 (configuration not stated),89%
6,CC(C)Sc1nc2sc3c(c2c(=O)n1Cc1ccccc1)CCCC3,5% (active)
7,COc1ccc(CNC(=O)C2CCCCN2S(=O)(=O)c2ccc(F)cc2)cc1 (configuration not stated),87%
8,Cn1ccc2cc(S(=O)(=O)N3CCN(C(=O)Nc4cccc(F)c4)CC3)ccc21,74%
9,CCCCCCSc1nc(N)c2c3c(sc2n1)CCCC3C (configuration not stated),-2% (active)
10,CCOC(=O)N1CCC(NC(=O)c2cnn(-c3ccc(F)cc3F)c2C2CCN(C(=O)OC(C)(C)C)CC2)CC1,82%
11,Cc1ccc(CN2CCCN(CC(=O)Nc3ccc(C)cc3C)S2(=O)=O)cc1,85%
12,CCOC(=O)C1CCN(C(c2ccccc2OC)c2c(O)cc(C)n(CCOC)c2=O)CC1 (configuration not stated),70%
13,CCC(C(=O)NCCc1ccc(Cl)cc1)n1ccc2cc(S(=O)(=O)N3CCCCC3)ccc21 (configuration not stated),101%
14,COc1ccc(/C=C\c2onc(C)c2S(=O)(=O)N2CCC(C(=O)Nc3ccc(C)c(F)c3)CC2)cc1,93%
15,Cc1ccc(CN(C(=O)COc2cc(C)c(Cl)c(C)c2)c2ccccn2)o1,78%
16,COc1ccc(C)cc1-n1c(-c2ccc(Cl)cc2)cc2c1CC(C)(C)CC2=O,94%
17,CCCC(=O)c1cc(F)c(N2CCOCC2)cc1C,121%
18,COC(=O)c1sccc1S(=O)(=O)N(CC(=O)NCc1ccc(F)cc1)c1ccc(C)c(C)c1,76%
19,O=C(Nc1ccccc1)N1CCN(C(=O)c2nsc3ccccc23)CC1,85%
20,CCOc1cc(CNC(=O)c2ccc(Cn3c(=O)c4cccn4c4cccnc43)cc2)ccc1OC,86%
21,COc1nnc(-c2ccc(N3CCCCC3)c(NC(=O)c3ccccc3Cl)c2)c2ccccc12,-7% (active)
22,Cc1cccc(C)c1OCC(=O)N1CCC(c2nc3ccccc3o2)CC1,81%
23,Cc1ccccc1Cn1cnc2nc3c(cc2c1=O)CC(C)CC3 (configuration not stated),0% (active)

row,SMILES,survival
1,CCS(=O)(=O)c1oc(-c2ccc(F)cc2)nc1S(=O)(=O)c1ccccc1,-1% (active)
2,CCOc1ccc(Nc2c(S(=O)(=O)c3ccccc3)cnc3ccc(F)cc23)cc1,61%
3,Cc1cc(N2CCC(C)CC2)nc2ccc(NC(=O)CCC(=O)N3CCN(c4cccc(C(F)(F)F)c4)CC3)cc12,64%
4,Cc1cccc(-c2noc(-c3ccc(N4CCN(C)CC4)c([N+](=O)[O-])c3)n2)c1,-3% (active)
5,COC(=O)c1sccc1S(=O)(=O)N(CC(=O)Nc1cc(F)ccc1F)c1ccc(C)c(C)c1,133%
6,CCC(C(=O)Nc1ccccc1OC)n1c(C(=O)OC)cc2sc(Cl)cc21 (configuration not stated),0% (active)
7,CCn1nc(-c2ccccc2)c(-c2ccccc2)c(C(=O)Nc2ccc(NC(C)=O)cc2)c1=O,88%
8,CC(=O)N1c2ccccc2C(=O)C1N1CCN(c2cc(Cl)ccc2C)CC1 (configuration not stated),138%
9,Cc1ccc(CN2C(=O)c3ccccc3Sc3ccc(C(=O)NCc4ccco4)cc32)cc1,55%
10,CC(C)(C)OC(=O)N1CCC(c2nnc(SCc3ccccc3)o2)CC1,83%
11,CCCN(CCC)CCNC(=O)c1cc(-c2ccc(Br)s2)nc2ccccc12,80%
12,CCn1nc(CC(=O)Nc2nnc(CC(=O)N3CCCC3)s2)c2ccccc2c1=O,95%
13,COC(=O)c1cc2oc3ccccc3c2n1Cc1nc(-c2cccc(C)c2)oc1C,72%
14,CC(C)CN(CCNC(=O)c1cn(C)c2ccc(S(=O)(=O)N3CCOCC3)cc2c1=O)CC(C)C,82%
15,O=c1c(NCc2cccs2)nccn1-c1ccccc1,74%
16,COc1ccc(C(=O)Nc2cc(-c3nc4ccccc4s3)ccc2OC)cc1,5% (active)
17,Cc1oc2ncnc(N3CCOCC3)c2c1C(=O)NCCc1ccccc1,85%
18,O=S(=O)(c1ccccc1)c1nc(-c2cccs2)oc1N1CCCCC1,123%
19,COc1cc(OC)c(NC(=O)Nc2cccc(OCc3cc(=O)n4ccccc4n3)c2)cc1Cl,87%
20,CC(C)OCCCNC(=O)CN1C(=O)COc2ccc(S(=O)(=O)N3CCCCCC3)cc21,98%
21,O=C(Nc1ccc(F)cc1)c1ccc(CN2CC(=O)N3CCCCC3C2=O)cc1 (configuration not stated),-6% (active)
22,CN(C(=O)c1ccc2c(c1)N(Cc1cccc(Cl)c1)C(=O)c1ccccc1S2=O)C1CCCCC1 (configuration not stated),95%
23,CC(C)CCOc1ccc(Cn2c(=O)sc3ccccc32)cc1,-3% (active)

row,SMILES,survival
1,Cc1ccc(Cl)cc1N1CCN(C(=O)C2CCCN(Cc3nc(-c4cccc(Cl)c4)oc3C)C2)CC1 (configuration not stated),84%
2,COc1ccc(OC)c(CNCc2c(C(=O)O)n(Cc3cccc(F)c3)c3cc(OC)ccc23)c1,-3% (active)
3,Cc1cccc(OCC(=O)OCc2cc(=O)n3nc(C4CCCCC4)sc3n2)c1,100%
4,Fc1ccc(-n2ncc3c(Nc4ccc(Oc5ccc(Cl)cc5)cc4)ncnc32)cc1,85%
5,N#Cc1c(-n2ncnc2-c2cccc(Cl)c2)sc2c1CCCCC2,58%
6,Cc1ccc(C)c(N2CCN(C(=O)c3cc(C)nc4c3c(C)nn4-c3cccc(F)c3)CC2)c1,0% (active)
7,COc1ccccc1OCCSc1nc(-c2ccc(C(C)(C)C)cc2)nc2cc(=O)[nH]n12,22%
8,Cc1ccc(Nc2c3c(nc4ccccc24)CCC3)cc1F,2% (active)
9,Cc1ccc(C(=O)Nc2nnc(SCc3cc(=O)c4c(C)ccc(C)c4[nH]3)s2)cc1,93%
10,O=C1c2ccccc2C(=O)N1COc1cccc2cccnc12,101%
11,Cc1nc2nc(NC(=O)c3ccc(Cl)cc3)[nH]n2c(=O)c1Cc1ccccc1,93%
12,CCOCN(C(=O)Cn1c(C)nc2ccccc21)c1c(C)cccc1CC,124%
13,COc1ccc(NC(=O)NC(C)c2c(-n3cccc3)sc(C)c2C)cc1OC (configuration not stated),76%
14,COc1ccc2c(c1)cc1c(=O)n(CC(=O)NCCc3ccccc3)nc(C)n12,81%
15,CCCN1Cc2cccc(C(=O)Nc3ccc(C(C)=O)cc3)c2C1=O,89%
16,Cc1ccc(Cl)cc1NC(c1ccc(F)cc1)c1nnc(-c2ccccc2)o1 (configuration not stated),117%
17,CC1Cc2ccccc2N1C(=O)c1cc2sccc2n1Cc1ccc(F)cc1 (configuration not stated),119%
18,COc1ccc(NC(=O)c2oc3ccc(S(=O)(=O)N4CCOCC4)cc3c2C)c(OC)c1,152%
19,Cc1ccc2nc(N3CCN(c4ccccc4)CC3)c3nnnn3c2c1,78%
20,Cc1ccccc1CNC(=O)c1ccc(CSc2nc3cccnc3n2Cc2ccccc2)cc1,47%
21,C=Cc1ccc(CN2C(=O)N(c3ccc(C)c(C)c3)S(=O)(=O)c3ccccc32)cc1,71%
22,CCCc1nnc(NC(=O)Cc2coc3ccc(C(C)C)cc23)s1,99%
23,COc1ccc2[nH]c(=O)c(CN(C(=O)Nc3ccccc3)C3CCCC3)cc2c1,103%

# Reference: PubChem BioAssay AID463173 (ICCB-Longwood Screening Facility, Harvard Medical School, 2010)
